PubChem BioAssay (NCATS)
A number with no mark means an inactive call. Calls come from the whole dose curve; as a rule, active = well fitted activation curve with a large enough effect; inconclusive = small, poorly fitted or top-dose-only effect; inactive = no such curve, though single readings can be large or run the other way.

Target: Parathyroid hormone/parathyroid hormone-related peptide receptor (Homo sapiens) (UniProt Q03431)
Experiment: qHTS for PTHR1 Agonists: Optimization Screen against the NCGC LOPAC library (AID 1347079); note: 0% is about no effect
Settings: HEK293 GP2 PTHR1 GloSensor cAMP luminescence, 1 h; series mostly up to 57.1 µM; activation: at the top concentration
Outline: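 Signal increase flags agonism. GP2 cells, derived from HEK-293, express human PTHR1 and a GloSensor cAMP construct.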

Parathyroid hormone/parathyroid hormone-related peptide receptor (Homo sapiens), sequence (Q03431 whole entry, looked up): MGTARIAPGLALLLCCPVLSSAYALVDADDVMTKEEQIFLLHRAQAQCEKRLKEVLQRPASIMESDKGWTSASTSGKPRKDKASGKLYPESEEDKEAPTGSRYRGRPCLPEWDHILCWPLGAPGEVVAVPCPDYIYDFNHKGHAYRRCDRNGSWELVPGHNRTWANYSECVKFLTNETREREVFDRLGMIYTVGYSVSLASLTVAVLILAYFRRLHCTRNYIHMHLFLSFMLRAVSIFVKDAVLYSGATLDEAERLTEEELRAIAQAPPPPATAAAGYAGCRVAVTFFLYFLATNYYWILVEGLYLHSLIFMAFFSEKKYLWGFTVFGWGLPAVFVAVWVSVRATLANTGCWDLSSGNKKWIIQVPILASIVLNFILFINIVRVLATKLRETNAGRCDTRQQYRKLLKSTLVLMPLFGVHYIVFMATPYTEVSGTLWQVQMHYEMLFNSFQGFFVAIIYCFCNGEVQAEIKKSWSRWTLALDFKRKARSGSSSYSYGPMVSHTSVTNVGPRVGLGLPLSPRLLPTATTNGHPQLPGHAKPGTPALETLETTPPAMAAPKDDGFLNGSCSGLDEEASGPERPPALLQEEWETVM

SMILES	activation [%]
Brc1c(Br)c(Br)c2n[nH]nc2c1Br	-16
Nc1nc(Nc2ccccc2)nc2c1ncn2[C@@H]1O[C@H](CO)[C@@H](O)[C@H]1O	7.94
CCCCCCCCCCCCCCCC(=O)OC(CC(=O)O)C[N+](C)(C)C (stereo not drawn)	-36.2
NCCCS(=O)(=O)O	-9.25
Cn1ncc(S(=O)(=O)Cc2ccccc2)c(Br)c1=O	-32.8
O=C(CCCCCN1CCN(c2ccccc2-c2ccccc2)CC1)NC1CCCc2ccccc21 (stereo not drawn)	8.2
O=c1[nH]c2cc([N+](=O)[O-])c([N+](=O)[O-])cc2[nH]c1=O	-17.6
CCCCCCCC/C=C\CCCCCCCC(=O)NCCO	-26.5
CC(=O)N[C@H](C(=O)O)C(C)(C)SN=O	-38.3
O=C(O)CC1CCCc2ccccc2C1O (stereo not drawn)	-23.2
NC(N)=NC(=O)c1nc(Cl)c(N2CCCCCC2)nc1N	-20.1
CC(C)NCC(O)COc1cccc2ccccc12 (stereo not drawn)	-12.9
Cc1cc(NC(=O)Nc2ccc3c(ccn3C)c2)sn1	1.7
